# From the supplement of paper PMC7411054
# Key:
# Details in all cases: treatment time: 24 h
# [1] = system: A549-ACTB-RAB5A; assay: phenotypically active (imaging signature differs from DMSO and reproducible) at any of 0.3-9 uM (binary (1 = active, 0 = inactive)); higher = active
# Outline: (§1)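 Live-cell features were measured per well and normalised to solvent control wells after fifteen gene-edited A549, HepG2 and WPMY1 reporter lines had been treated for 24 h at 0.3, 1, 3 or 9 µM in four wells each. A condition was deviating when ≥3 of 4 wells sat beyond the 95th percentile of control Euclidean distances. It was reproducible when the median replicate Pearson correlation exceeded the 95th percentile of non-replicates. Phenotypic activity demanded both.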
# [2] = system: A549-CANX-COX4; assay: as above
# Outline: as §1
# [3] = system: A549-GM130-SQSTM1; assay: as above
# Outline: as §1
# [4] = system: A549-TUBA1B-RELA; assay: as above
# Outline: as §1
# [5] = system: HepG2-ACTB-RAB5A; assay: as above
# Outline: as §1
# [6] = system: HepG2-CANX-COX4; assay: as above
# Outline: as §1
# [7] = system: HepG2-GM130-SQSTM1; assay: as above
# Outline: as §1
# [8] = system: HepG2-TUBA1B-RELA; assay: as above
# Outline: as §1
# [9] = system: WPMY1-ACTB-RAB5A; assay: as above
# Outline: as §1
# [10] = system: WPMY1-CANX-COX4; assay: as above
# Outline: as §1
# [11] = system: WPMY1-GM130-SQSTM1; assay: as above
# Outline: as §1
# [12] = system: WPMY1-TUBA1B-RELA; assay: as above
# Outline: as §1
# [13] = system: A549-TP53BP1-CLTA; assay: as above
# Outline: as §1
# [14] = system: HepG2-TP53BP1-CLTA; assay: as above
# Outline: as §1
# [15] = system: WPMY1-TP53BP1-CLTA; assay: as above
# Outline: as §1
# [16] = system: HepG2-CANX-COX4; assay: lowest phenotypically active concentration; higher = less potent
# Outline: as §1
# [17] = system: HepG2-GM130-SQSTM1; assay: as above
# Outline: as §1
# [18] = system: HepG2-TUBA1B-RELA; assay: as above
# Outline: as §1
# [19] = system: WPMY1-ACTB-RAB5A; assay: as above
# Outline: as §1
# [20] = system: WPMY1-GM130-SQSTM1; assay: as above
# Outline: as §1
SMILES,phenotypically active [1],phenotypically active [2],phenotypically active [3],phenotypically active [4],phenotypically active [5],phenotypically active [6],phenotypically active [7],phenotypically active [8],phenotypically active [9],phenotypically active [10],phenotypically active [11],phenotypically active [12],phenotypically active [13],phenotypically active [14],phenotypically active [15],lowest phenotypically active concentration [16] [µM],lowest phenotypically active concentration [17] [µM],lowest phenotypically active concentration [18] [µM],lowest phenotypically active concentration [19] [µM],lowest phenotypically active concentration [20] [µM]
Cc1cnc(NC(=O)C2=C(O)c3ccccc3S(=O)(=O)N2C)s1 [meloxicam],0 (inactive),0 (inactive),0 (inactive),0 (inactive),0 (inactive),0 (inactive),0 (inactive),0 (inactive),0 (inactive),0 (inactive),0 (inactive),0 (inactive),,,,,,,,
C[C@@H](Oc1cc(-c2cnn(C3CCNCC3)c2)cnc1N)c1c(Cl)ccc(F)c1Cl [Crizotinib],,1 (active),1 (active),,1 (active),1 (active),,1 (active),1 (active),1 (active),1 (active),1 (active),1 (active),1 (active),1 (active),,,,,
CCCCCCCCCCCCc1ccc(S(=O)(=O)Nc2nncs2)cc1,,0 (inactive),,,0 (inactive),0 (inactive),0 (inactive),0 (inactive),0 (inactive),0 (inactive),0 (inactive),0 (inactive),0 (inactive),0 (inactive),0 (inactive),,,,,
Nc1ccn([C@@H]2O[C@H](CO)[C@@H](O)C2(F)F)c(=O)n1 [gemcitabine],,1 (active),,,1 (active),1 (active),1 (active),1 (active),1 (active),1 (active),1 (active),1 (active),1 (active),1 (active),1 (active),≤ 0.3,≤ 0.3,≤ 0.3,≤ 0.3,≤ 0.3
CC(C)CCN1c2nc(Nc3cc(F)c(O)c(F)c3)ncc2N(C)C(=O)C1C (centres undefined),,0 (inactive),,,1 (active),1 (active),1 (active),1 (active),1 (active),1 (active),1 (active),1 (active),1 (active),1 (active),1 (active),3,1,3,3,≤ 0.3
O=c1cc(-c2ccc(O)cc2)oc2c(C3O[C@H](CO)[C@@H](O)[C@H](O)[C@H]3O)c(O)cc(O)c12 (some centres undefined) [Vitexin],,0 (inactive),,,0 (inactive),0 (inactive),0 (inactive),0 (inactive),0 (inactive),0 (inactive),0 (inactive),0 (inactive),0 (inactive),0 (inactive),0 (inactive),,,,,
C#C[C@]1(OC(C)=O)CC[C@H]2[C@@H]3CCC4=C[C@@H](OC(C)=O)CC[C@@H]4[C@H]3CC[C@@]21C [ethynodiol diacetate],,0 (inactive),,,0 (inactive),0 (inactive),0 (inactive),0 (inactive),0 (inactive),0 (inactive),0 (inactive),0 (inactive),0 (inactive),0 (inactive),0 (inactive),,,,,
O=c1[nH]cc(F)c(=O)[nH]1 [5-Fluorouracil],,1 (active),,,1 (active),1 (active),1 (active),1 (active),0 (inactive),0 (inactive),0 (inactive),0 (inactive),1 (active),1 (active),1 (active),3,3,3,,
COc1ccc2c(Oc3ccc(NC(=O)c4c(C)n(CC(C)(C)O)n(-c5ccccc5)c4=O)nc3)ccnc2c1,,0 (inactive),,,0 (inactive),1 (active),1 (active),1 (active),0 (inactive),0 (inactive),0 (inactive),0 (inactive),0 (inactive),1 (active),0 (inactive),9,9,9,,
C[C@@H](c1ncncc1F)[C@](O)(Cn1cncn1)c1ccc(F)cc1F [voriconazole],,0 (inactive),,,0 (inactive),0 (inactive),0 (inactive),0 (inactive),0 (inactive),0 (inactive),0 (inactive),0 (inactive),0 (inactive),0 (inactive),0 (inactive),,,,,
Oc1ccc(Nc2nc(-c3ccc(Cl)cc3)cs2)cc1,,1 (active),,,0 (inactive),1 (active),1 (active),0 (inactive),1 (active),1 (active),1 (active),1 (active),1 (active),0 (inactive),1 (active),9,9,,3,3
N#Cc1c(NC(=O)c2cccc3ccccc23)sc2c1CCCC2,,1 (active),,,1 (active),1 (active),1 (active),1 (active),1 (active),1 (active),1 (active),1 (active),1 (active),1 (active),1 (active),≤ 0.3,≤ 0.3,≤ 0.3,≤ 0.3,≤ 0.3
